About 2,000 (36%) of roughly 5,500 compounds were called active. Inconclusive results (about 18%) are left out. Cut-off read from the data, not from the text of the source: active = normalized growth mostly below about 0.91 (no sharp cut-off); inconclusive = no clear call, values can overlap the other calls; inactive = mostly above about 0.92. Some of the results follow.
Assay: chemical genetic growth profiling, strain panel (AID 1159580);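 note: tested at 20 µM; growth read once vehicle control cultures reached saturation at 30 °C; 1 = growth at the plate median or of vehicle wells; lower values mean less growth of the strain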
Conditions: growth OD

Measured: normalized growth

Cc1cc(=O)n2[nH]cnc2n1
inactive: S. cerevisiae deletion strains, locus YAL013W, strain DEP1, hits give low values 1.05 | S. cerevisiae deletion strains, locus YBR229C, strain ROT2, hits give low values 1.01 | S. cerevisiae deletion strains, locus YDL101C, strain DUN1, hits give low values 1.06 | S. cerevisiae deletion strains, locus YDL134C, strain PPH21, hits give low values 0.964 | S. cerevisiae deletion strains, locus YDR150W, strain NUM1, hits give low values 1.05 | S. cerevisiae deletion strains, locus YEL061C, strain CIN8, hits give low values 1 | S. cerevisiae deletion strains, locus YGR078C, strain PAC10, hits give low values 1.05 | S. cerevisiae deletion strains, locus YHR030C, strain SLT2, hits give low values 1.14 | S. cerevisiae deletion strains, locus YHR087W, strain rtc3, hits give low values 0.99 | S. cerevisiae deletion strains, locus YJR043C, strain POL32, hits give low values 1.08 | S. cerevisiae deletion strains, locus YJR075W, strain HOC1, hits give low values 1.02 | S. cerevisiae deletion strains, locus YKL190W, strain CNB1, hits give low values 0.997 | S. cerevisiae deletion strains, locus YLR039C, strain RIC1, hits give low values 0.977 | S. cerevisiae deletion strains, locus YLR058C, strain SHM2 (second series), hits give low values 0.996 | S. cerevisiae deletion strains, locus YLR085C, strain ARP6, hits give low values 1.01 | S. cerevisiae deletion strains, locus YLR262C, strain YPT6, hits give low values 0.964 | S. cerevisiae deletion strains, locus YML094W, strain GIM5, hits give low values 0.985 | S. cerevisiae deletion strains, locus YMR219W, strain ESC1, hits give low values 0.99 | S. cerevisiae deletion strains, locus YMR263W, strain SAP30, hits give low values 1.02 | S. cerevisiae deletion strains, locus YNL153C, strain GIM3, hits give low values 1.03 | S. cerevisiae deletion strains, locus YNL298W, strain CLA4 (second series), hits give low values 1.01 | S. cerevisiae deletion strains, locus YNL322C, strain KRE1, hits give low values 1 | S. cerevisiae deletion strains, locus YNR030W, strain Alg12, hits give low values 1.02 | S. cerevisiae deletion strains, locus YPL055C, strain LGE1, hits give low values 0.997 | S. cerevisiae deletion strains, locus YPL241C, strain CIN2, hits give low values 1.01 | S. cerevisiae deletion strains, locus YPR135W, strain CTF4, hits give low values 1.09 | S. cerevisiae strains, strain wild type, hits give low values 1.01
